Screening results (PubChem BioAssay)
HSF1 inhib = HSF1 inhibitors in luciferase reporter cells, primary screen, cell-based, NIH3T3, luminescence | AID 2098, 2009 | NIH3T3-HGL HSE-luciferase, MG132-induced, luminescence 8 h; active compounds read low | activity change, negative = inhibition, % at 7.5 µM (by protocol) | hit rate 0.77% among 300,000;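 active = more than half of replicate wells show activity change below -50%, luminescence cut by over half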;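 note: luciferase reports HSF-1 transcriptional activity via heat shock element; 0% = median of DMSO wells and -100% = zero luminescence signal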
NOD2 RIPK2 PPI = NOD2-RIPK2 binding disruptors in cells, primary screen, fluorescence, CHO cells, BLA complementation; Receptor-interacting serine/threonine-protein kinase 2 (Homo sapiens), O43353; CCF4 ratio; inhibition, % at 4.98 µM; hit rate 0.38% among 360,000; in the data active = inhibition above about 21%;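 note: 0% = vehicle only and 100% = reference blocker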
Target sequence (O43353 whole entry, looked up): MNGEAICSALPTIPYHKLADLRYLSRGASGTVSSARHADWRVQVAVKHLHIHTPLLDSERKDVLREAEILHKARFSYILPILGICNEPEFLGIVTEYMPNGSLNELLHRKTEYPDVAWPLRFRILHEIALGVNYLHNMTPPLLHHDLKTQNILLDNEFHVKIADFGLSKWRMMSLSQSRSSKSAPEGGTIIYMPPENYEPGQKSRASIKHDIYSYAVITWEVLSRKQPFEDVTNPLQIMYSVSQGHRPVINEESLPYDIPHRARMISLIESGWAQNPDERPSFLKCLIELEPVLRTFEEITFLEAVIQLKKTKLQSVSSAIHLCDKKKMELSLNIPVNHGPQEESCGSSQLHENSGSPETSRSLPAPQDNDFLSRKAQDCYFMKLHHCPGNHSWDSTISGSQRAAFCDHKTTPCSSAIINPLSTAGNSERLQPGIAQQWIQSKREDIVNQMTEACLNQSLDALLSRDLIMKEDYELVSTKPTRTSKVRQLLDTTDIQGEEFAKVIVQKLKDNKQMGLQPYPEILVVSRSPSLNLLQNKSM
HSF-1 act = HSF-1 activators, primary screen, NIH3T3-HGL cells, MG132 stress, luminescence, single point; NIH3T3-HGL HSF-1 luciferase reporter, 8 h; 100% = twice DMSO control signal; AID 504408, 2011; hit rate 1.7% among 300,000; activation, % at 9 µM;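 active = mean replicate activation of at least 50% with a set share of replicates each reaching 50%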;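 note: 0% = median of the neutral control wells and 100% = twice that signal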
TLR9-MyD88 inh = inhibitors of TLR9-MyD88 association in cells, primary screen, cell-based, CHO, BLA complementation, fluorescence; CCF4 FRET ratio; inhibition, % at 4.98 µM; hit rate 0.21% among 340,000; AID 504734, 2011;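 active = inhibition above the mean over all tested compounds plus 3 SD, cut at about 21% in these data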;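 note: 0% = DMSO only wells and 100% = clavulanate BLA inhibitor control wells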
TLR4 MyD88 comp = inhibitors of TLR4-MyD88 association in cells, primary screen, cell-based, HeLa CL3-4, BLA complementation, FRET ratio; Toll-like receptor 4 (Homo sapiens) + Myeloid differentiation primary response protein …; HeLa CL3-4 TLR4/MyD88 BLA complementation; inhibition, % at 8.4 µM; hit rate 0.18% among 200,000; AID 861, 2007; in the data active = inhibition above about 25%;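 note: 0% = vehicle and 100% = reference inhibitor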
The depositor's hits bear a star; / = not tested or not shown. An excerpt weighted towards active compounds, which were near 2.4% of everything screened.

SMILES | HSF1 inhib | NOD2 RIPK2 PPI | HSF-1 act | TLR9-MyD88 inh | TLR4 MyD88 comp
Cc1cc(C)n2nc(-c3cccc(Br)c3)cc2n1 | 11 | -11 | 29 | 2 | /
COc1ccc(CN2C(=O)C(Cc3ccccc3)Nc3ncnc(N4CCc5ccccc5C4)c32)cc1 (stereo not drawn) | 48 | / | 71* | / | /
Cc1ccc(CNC(=O)C2CCC(=O)N(CC3CCCCC3)C2)o1 (stereo not drawn) | -4 | -8 | 0 | -3 | /
COc1ccc(S(=O)(=O)Cc2ccc(C(=O)NCCCN(C)c3ccccc3)o2)cc1 | 27 | 0 | 60* | -9 | 9
CC(C)(C)c1ccc(S(=O)(=O)N2CCN(CC(O)CN3CCOCC3)CC2)cc1 (stereo not drawn) | / | 4 | / | 3 | /
Cc1cccc(OCC(=O)N/N=C/C=C/c2ccco2)c1 | 21 | 0 | 17 | -10 | -3
CC(C)(C)NC(=O)CN1C(=O)c2cccc3cccc1c23 | / | 2 | / | -1 | /
Cn1nc(N)c2c(-c3ccccc3)c(C#N)c(N)nc21 | -69* | -6 | -75 | -6 | 2
CC1(C(=O)NCCCNc2ncc(C(F)(F)F)cc2Cl)C=CC2(CCCCC2)N1C(=O)c1ccccc1 (stereo not drawn) | -69* | / | -77 | / | /
Cc1nn(-c2ccccc2)c(C)c1/C=N/NC(=O)CSc1nnc(SCc2ccc(Cl)cc2)s1 | 37 | -5 | 68* | 5 | -21
COc1ccccc1-c1c(C#N)c(N)nc2c1CCc1ccccc1-2 | 41 | -8 | 60* | -34 | -11
Cc1ccc(S(=O)(=O)NC(C)(C)CSc2nncn2N)cc1 | -77* | -7 | -83 | 2 | -1
O=C(CSc1c2c(nc3cc(Cl)ccc13)CCCC2)NCCCN1CCOCC1 | 141 | 8 | 189* | -4 | 5
O=C(Nc1nc(-c2ccccn2)cs1)c1cc(Cl)ccc1[N+](=O)[O-] | 34 | -3 | 70* | -8 | -16
O=C(Oc1ccc2c(c1)OCO2)c1ccc(F)cc1Cl | 26 | 6 | 63* | -5 | 10
COc1ccc(CNC(=O)CN(Cc2ccccc2)C(=O)CCC(=O)Nc2nccs2)cc1 | 24 | -18 | 70* | 1 | /
COc1cc(/C=N/NC(=O)CN2CCCCC2)ccc1OCc1ccc(Br)cc1 | 46 | 2 | 79* | -1 | -1
COc1cccc(N(C(=O)c2nc3nccc(C)n3n2)c2nc3ccccc3s2)c1 | 69 | 6 | 121* | 5 | -4
Cc1ccc(S(=O)(=O)N(CC(=O)Nc2cccc(C)c2C)C(=O)N2CCN(C)CC2)cc1 | 4 | -3 | 12 | 3 | /
COc1ccc(-n2nc(C(=O)NCC(=O)N3CCOCC3)c3ccccc3c2=O)cc1Cl | 13 | -8 | 56* | -7 | /
O=C(CN1C(=O)CC(c2ccccc2)=Nc2ccccc21)NCc1ccccc1 | -3 | -9 | 9 | 2 | -8
Cc1ccccc1S(=O)(=O)Nc1nc2ccccc2nc1N1CCc2ccccc2C1 | 42 | -8 | 71* | -11 | -1
Nc1ccn(CC(=O)NCc2ccc3[nH]ccc3c2)c(=O)n1 | / | 13 | / | -3 | /
CC(=O)Nc1ccc(N(CC(=O)NC2CCCCC2)C(=O)Cn2nnc(-c3ccccc3)n2)cc1 | -3 | -15 | 13 | 0 | /
CCCCn1c(N)nc2ccccc21 | -71* | 0 | -77 | -3 | -5
SMILES | HSF1 inhib | NOD2 RIPK2 PPI | HSF-1 act | TLR9-MyD88 inh | TLR4 MyD88 comp
COc1ccc(Br)cc1/C=N/n1nnnc1N | -2 | -8 | 13 | 4 | /
O=C(NCCc1c[nH]c2ccccc12)c1ccc(Cl)cc1 | 35 | 2 | 59* | 0 | /
O=C1SCC(c2ccccc2)=NN1Cc1ccccc1 | -59* | 15 | -68 | 3 | -6
NC(=O)c1cccc(-c2csc(C(O)c3ccccc3)n2)c1 (stereo not drawn) | / | 1 | / | / | /
O=C1OCCN1C(=O)[C@H]1[C@H](c2ccc(Cl)cc2)C(c2ccccc2)=NN1c1ccccc1 | / | 2 | / | -3 | /
CCC(=O)N1C(C(=O)N2CCCC2)CSC1c1ccc(OC)cc1 (stereo not drawn) | -88* | 10 | -90 | 3 | -3
COc1cc2[nH]c(=O)n(C3CCCCC3)c(=O)c2cc1OC | -1 | 0 | -17 | 2 | 7
CN1CCN(CC(=O)Nc2nnc(-c3cccs3)s2)CC1 | -54* | -10 | -62 | 4 | 7
Cc1ccccc1C(=O)O/N=C1\CCS(=O)(=O)c2sccc21 | 47 | -9 | 74* | 13 | 4
CC(C)(C)c1cc(C(=O)NNC(=O)Nc2ccccc2)n(Cc2ccccc2)n1 | -4 | 1 | 7 | 5 | /
CCOc1cc(C(=O)NC2=NCCS2)cc(OCC)c1OCC | 2 | -3 | 29 | -7 | -3
N#CC(CO)(Cc1ccc(OC(F)F)cc1)c1nc2ccccc2[nH]1 (stereo not drawn) | 46 | -36 | 72* | 9 | -11
Oc1ccccc1N1CCN(CC(O)COC2CCCc3ccccc32)CC1 (stereo not drawn) | 0 | -10 | -5 | 1 | /
CCCC(NC(=O)CCc1c(C)c2cc3c(-c4ccccc4)coc3cc2oc1=O)C(=O)O (stereo not drawn) | 0 | -1 | 3 | -7 | /
CCOC(=O)[C@]12CCCC=C1N(Cc1cccc3ccccc13)C(=O)[C@H](CC(=O)N1CCN(C(=O)C3CC3)CC1)C2 | / | 6 | / | / | /
COc1ccccc1OCCC(=O)OCCN1C(=O)c2ccccc2C1=O | 0 | -8 | -1 | -3 | -5
CCOC(=O)c1c(-c2ccc(C)cc2)cn2ccccc12 | 33 | -5 | 78* | -2 | -2
CC(C)CC(C(=O)Nc1ccc2c(c1)OCCO2)N1C(=O)c2ccccc2C1=O (stereo not drawn) | / | -7 | / | 3 | -1
CCN(c1ccccc1)S(=O)(=O)c1cc(C(=O)OC2CCOC2=O)ccc1C (stereo not drawn) | / | 16 | / | 0 | /
O=C(N/N=C\c1cn(-c2ccccc2)nc1-c1ccccc1)c1ccc2c(c1)OCO2 | 13 | -7 | 16 | -3 | 2
CCC(C)COC(=O)C(C#N)c1nc2ccccc2nc1N1CCCCC1 (stereo not drawn) | 5 | -5 | 11 | -5 | -2
O=C(NC1CCCCC1)C(c1ccncc1)n1c(=O)c(-c2ccccc2)nc2ccccc21 (stereo not drawn) | / | -4 | / | / | /
COc1ccc(-c2nc3n(n2)C(c2ccccc2)C2=C(CCCC2=O)N3)cc1OC (stereo not drawn) | -57* | -10 | -68 | -3 | -3
Nc1c(C(=O)Nc2ccc3c(c2)OCCO3)nnn1Cc1cccc(Br)c1 | 12 | 16 | 26 | -4 | /
Cc1ccc(C(c2c(C)nn(-c3ccccc3)c2N)c2c(C)nn(-c3ccccc3)c2N)cc1 | 68 | -8 | 93* | 7 | 2
CC(=O)Oc1c(Cl)cc(Cl)cc1/C=C/c1ccc2ccccc2n1 | 119 | -1 | 161* | 3 | 21
COc1cc(O)c(C(=O)/C=C/c2ccccc2)c(OC)c1 | 125 | 4 | 107* | -13 | /
Cn1c(NNC(=O)CCC2CCCCC2)cc(=O)n(C)c1=O | -4 | -17 | 18 | -7 | 8
